This is an account of results in PMC11574364.

What all share (assay): protein domain microarray probed with biotinylated miRNA; Domain array: 20 mM Tris-HCl pH 7.4, 200 mM KCl, 0.2 mM EDTA, 0.05% NP40, 2 ug/ul heparin, overnight 4 C. ORF array: PBS pH 7.0 with RNase inhibitor, 100 ng RNA; high values mean tight binding
What all share (settings): ssRNA

In assay [1] the target is CELF6(1-2) (Homo sapiens, UniProt Q96J87).
The target in assay [2] is T1, hnRNP-D-like (Homo sapiens, UniProt O14979).
T1 sequence: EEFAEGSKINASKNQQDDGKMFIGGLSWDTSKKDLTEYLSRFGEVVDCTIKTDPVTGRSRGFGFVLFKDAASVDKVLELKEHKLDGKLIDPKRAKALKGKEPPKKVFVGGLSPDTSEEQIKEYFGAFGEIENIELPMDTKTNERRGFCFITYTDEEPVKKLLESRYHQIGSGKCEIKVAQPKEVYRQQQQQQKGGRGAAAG

The target of assay [3] is IGF2BP2 (Homo sapiens, UniProt Q9Y6M1).
The target in assay [4] is NIFK (Homo sapiens, UniProt Q9BYG3).
The target of assay [5] is T2, PABPNL1 (Homo sapiens, UniProt A6NDY0).
T2 sequence: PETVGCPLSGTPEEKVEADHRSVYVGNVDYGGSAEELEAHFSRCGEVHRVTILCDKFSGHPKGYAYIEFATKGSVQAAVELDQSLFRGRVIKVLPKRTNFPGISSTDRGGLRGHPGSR

Assay [6] deals with PABPC5 (Homo sapiens, UniProt Q96DU9).
For assay [7], the target named is T3, MYEF2(1-2) (Homo sapiens, UniProt Q9P2K5).
T3 sequence: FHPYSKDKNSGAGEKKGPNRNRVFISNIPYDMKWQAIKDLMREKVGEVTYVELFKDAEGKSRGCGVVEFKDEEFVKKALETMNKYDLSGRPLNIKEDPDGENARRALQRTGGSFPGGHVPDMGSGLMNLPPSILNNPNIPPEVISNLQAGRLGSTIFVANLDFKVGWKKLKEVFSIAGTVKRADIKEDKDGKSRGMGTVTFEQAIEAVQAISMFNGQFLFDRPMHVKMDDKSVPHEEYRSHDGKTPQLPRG

Assay [8] has as its target T4, CIRBP (Homo sapiens, UniProt Q14011).
T4 sequence: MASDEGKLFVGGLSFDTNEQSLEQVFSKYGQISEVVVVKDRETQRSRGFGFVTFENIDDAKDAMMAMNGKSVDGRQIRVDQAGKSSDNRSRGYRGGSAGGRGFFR

For assay [9], the target named is ELAVL4 (Homo sapiens, UniProt P26378).
In assay [10] the target is T5, NCBP2 (Homo sapiens, UniProt P52298).
T5 sequence: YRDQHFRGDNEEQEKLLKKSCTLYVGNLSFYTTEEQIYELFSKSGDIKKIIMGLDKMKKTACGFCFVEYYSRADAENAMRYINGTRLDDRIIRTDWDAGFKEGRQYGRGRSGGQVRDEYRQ

Chain of PABPC5 (Q96DU9 whole entry): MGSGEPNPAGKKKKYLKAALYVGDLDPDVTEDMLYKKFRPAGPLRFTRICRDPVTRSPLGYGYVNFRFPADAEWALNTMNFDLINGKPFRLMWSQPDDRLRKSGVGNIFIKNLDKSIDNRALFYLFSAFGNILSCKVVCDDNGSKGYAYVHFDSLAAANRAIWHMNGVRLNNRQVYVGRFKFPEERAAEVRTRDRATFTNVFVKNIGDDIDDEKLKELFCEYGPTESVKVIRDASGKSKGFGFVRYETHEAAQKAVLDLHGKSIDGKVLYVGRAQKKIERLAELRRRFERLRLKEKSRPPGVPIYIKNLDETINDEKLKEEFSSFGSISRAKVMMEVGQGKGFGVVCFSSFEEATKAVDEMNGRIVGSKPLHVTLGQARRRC
Chain of ELAVL4 (P26378 30-385): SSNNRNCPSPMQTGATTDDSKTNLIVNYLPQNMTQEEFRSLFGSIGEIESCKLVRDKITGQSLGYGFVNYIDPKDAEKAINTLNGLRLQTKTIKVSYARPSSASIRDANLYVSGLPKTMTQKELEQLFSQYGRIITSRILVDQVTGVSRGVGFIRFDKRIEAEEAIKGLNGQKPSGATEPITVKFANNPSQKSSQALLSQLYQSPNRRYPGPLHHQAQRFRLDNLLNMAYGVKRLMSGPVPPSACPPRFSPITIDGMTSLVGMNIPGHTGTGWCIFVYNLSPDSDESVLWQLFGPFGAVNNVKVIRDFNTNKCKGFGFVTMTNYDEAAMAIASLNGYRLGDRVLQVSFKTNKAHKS
Chain of CELF6(1-2) (Q96J87 21-233): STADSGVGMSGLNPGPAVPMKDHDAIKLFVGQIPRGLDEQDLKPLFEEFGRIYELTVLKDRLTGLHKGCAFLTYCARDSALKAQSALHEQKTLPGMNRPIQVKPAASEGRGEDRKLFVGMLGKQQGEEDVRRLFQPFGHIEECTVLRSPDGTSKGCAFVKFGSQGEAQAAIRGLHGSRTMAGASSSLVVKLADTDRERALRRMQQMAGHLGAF
Chain of IGF2BP2 (Q9Y6M1 1-177): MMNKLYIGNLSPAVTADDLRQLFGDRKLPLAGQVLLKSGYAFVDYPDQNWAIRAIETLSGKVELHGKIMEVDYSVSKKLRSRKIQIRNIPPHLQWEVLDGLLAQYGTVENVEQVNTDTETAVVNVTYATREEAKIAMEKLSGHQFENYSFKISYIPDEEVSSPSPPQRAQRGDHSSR

As to CAGUGCAAUGAUGAAAGGGCAU, the binding signal in [1] stood at 105 ± 14.1 fluorescence intensity; in assay [2], 250 ± 14.8 fluorescence intensity; in assay [3] it was 91.7 ± 5.63 fluorescence intensity; in [4], 38.6 ± 4.43 fluorescence intensity; in [5], 2030 ± 144 fluorescence intensity; in [6], 187 ± 8.46 fluorescence intensity. The results for the binding signal in assay [7], in assay [8] and in assay [9] were 826 ± 53.3 fluorescence intensity, 2040 ± 82.9 fluorescence intensity and 1170 ± 66.8 fluorescence intensity, respectively.

UGAGGUAGUAGGUUGUAUAGUU: the binding signal in assay [1] amounted to 28.4 ± 3.05 fluorescence intensity; in assay [2], 288 ± 15.7 fluorescence intensity; in [3] it was 28.3 ± 5.47 fluorescence intensity; in assay [4], 23 ± 0.658 fluorescence intensity; in assay [5], 531 ± 16.5 fluorescence intensity; in assay [6], 52 ± 3.7 fluorescence intensity. Besides, the binding signal is 228 ± 4.88 fluorescence intensity in assay [7], 1010 ± 76.7 fluorescence intensity in assay [8] and 725 ± 56.5 fluorescence intensity in assay [9].

With UGAGGUAGUAGGUUGUGUGGUU, the binding signal in assay [1] worked out at 224 ± 12 fluorescence intensity; in [10] it was 68.7 ± 13.2 fluorescence intensity; in assay [2] it was 751 ± 46.5 fluorescence intensity; in assay [3], 60.9 ± 10.8 fluorescence intensity; in assay [4], 207 ± 7.23 fluorescence intensity; in assay [5] it was 1609 ± 3.14 fluorescence intensity. Besides, the binding signal is 304 ± 27.6 fluorescence intensity in [6], 1050 ± 50.7 fluorescence intensity in assay [7], 2020 ± 38.1 fluorescence intensity in assay [8] and 1510 ± 102 fluorescence intensity in [9].

Take AGAGGUAGUAGGUUGCAUAGUU: the binding signal in assay [1] came out at 88.4 ± 8.85 fluorescence intensity; in [10], 29.2 ± 11.8 fluorescence intensity; in assay [2], 601 ± 9.77 fluorescence intensity; in assay [3], 130 ± 20.3 fluorescence intensity; in assay [4], 81.96 ± 0.608 fluorescence intensity; in assay [5] it was 1510 ± 38.3 fluorescence intensity. In addition, the binding signal in assay [6] is 351 ± 14.6 fluorescence intensity; in assay [7], 1130 ± 77.2 fluorescence intensity; in assay [8], 2620 ± 43 fluorescence intensity; in [9], 1830 ± 31 fluorescence intensity.

On to UGAGGUAGUAGGUUGUAUGGUU, for which the binding signal in assay [1] was determined as 89.8 ± 3.29 fluorescence intensity; in [10] it was 66.8 ± 8.78 fluorescence intensity; in assay [2] it was 741 ± 27.9 fluorescence intensity; in assay [3] it was 49.2 ± 7.44 fluorescence intensity; in assay [4], 138 ± 7.4 fluorescence intensity; in [5] it was 1110 ± 57.4 fluorescence intensity. Also, the binding signal is 291 ± 13.4 fluorescence intensity in assay [6], 789 ± 41.9 fluorescence intensity in [7], 1980 ± 32.4 fluorescence intensity in [8] and 1450 ± 42.8 fluorescence intensity in [9].

With UAGCUUAUCAGACUGAUGUUGA, the binding signal stood at 32.2 ± 4.03 fluorescence intensity in assay [1]; 40.3 ± 4.07 fluorescence intensity in [2]; 21.5 ± 2.16 fluorescence intensity in assay [3]; 322 ± 10.4 fluorescence intensity in [5]; 393 ± 6.4 fluorescence intensity in assay [7]; 801 ± 174 fluorescence intensity in assay [8]. The same sequence registered a binding signal in assay [9] of 825 ± 34.8 fluorescence intensity.
